High-throughput results deposited in PubChem by National Center for Advancing Translational Sciences (NCATS).
Pol beta inh = qHTS Assay for Inhibitors of DNA Polymerase Beta. P06746. Pol beta primer extension/strand displacement, fluorescence kinetic. Potency, µM (doses to about 114 µM), for the others: at the highest dose activity change, negative = inhibition, most hits filed as inhibitors. 340,000 tested, 1.3% active. AID 485314, 2010; also: potency is read from the fitted curve at half-maximal effect; % is scaled to controls: 0 for no effect and ±100 for the full control effect
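Values derive from four-parameter Hill fits of normalized kinetic data: reads at 0 and 10 min following addition of 50 nM substrate to 10 nM Pol beta preincubated 15 min with compound.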
POLI inh = qHTS for Inhibitors of Polymerase Iota; DNA polymerase iota (Homo sapiens), Q9UNA4; Pol iota fluorescent replication assay, 10 min; Potency, µM (doses to about 115 µM), inactives show top-dose activity, negative = inhibition, hits mostly inhibitors; 390,000 tested, 1% active; AID 588590, 2011; also: potency is read from the fitted curve at half-maximal effect
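Fluorescent replication assay read twice, at 0 min and 10 min after adding 50 nM (final) substrate. Enzyme (10 nM) and compounds were first incubated 15 min at room temperature; enzyme-free buffer wells were negative controls.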
Pol kappa inh = qHTS for Inhibitors of Polymerase Kappa. 400,000 tested, 0.53% active. purified Pol kappa, fluorescent DNA synthesis assay, 10 min. Potency, µM (highest dose often 107 µM), inactives show at the top dose activity, negative = inhibition, hits mostly inhibitors. DNA polymerase kappa (Homo sapiens), Q9UBT6; also: potency is read from the fitted curve at half-maximal effect; % is scaled to controls: 0 for no effect and ±100 for the full control effect
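10 nM Pol kappa preincubated 15 min at room temperature with compounds, then reaction started with substrate at 50 nM final. Fluorescence read kinetically at 0 and 10 min; buffer-only wells served as negative control.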
L3MBTL1 inh = qHTS Assay for the Inhibitors of L3MBTL1; Lethal(3)malignant brain tumor-like protein 1 (Homo sapiens), Q9Y468; AlphaScreen L3MBTL1–H3K9me1 peptide binding; Potency, µM (highest dose often 57.1 µM), without a hit: at the top dose activity, negative = inhibition, actives largely listed as inhibitors; 230,000 tested, 0.66% active; AID 485360, 2010; also: potency is read from the fitted curve at half-maximal effect; % is scaled to controls: 0 for no effect and ±100 for the full control effect; nearly all actives have a fitted effect of over 60% in size
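Displacement of a biotinylated histone H3(1-15) peptide monomethylated at Lys9 (75 nM) from L3MBTL1 (50 nM) was measured by AlphaScreen after a 30 min room-temperature compound incubation; cefsulodin titration served as intraplate control.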
Pol eta inh-1 = qHTS for Inhibitors of Polymerase Eta; 390,000 tested, 1.2% active; recombinant Pol eta, fluorescent DNA replication assay; Potency, µM (doses to about 114 µM), for inactives: at the highest dose activity change, negative = inhibition, most hits filed as inhibitors; also: potency is read from the fitted curve at half-maximal effect; % is scaled to controls: 0 for no effect and ±100 for the full control effect
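Fluorescent replication assay: 50 nM final substrate added after a 15 min room-temperature compound preincubation with 10 nM enzyme. Signal taken at 0 min and again at 10 min.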
GALK inh confirm = Confirmation Assay for Inhibitors of Human Galactokinase (GALK); shares compounds with Pol eta inh-1; purified GALK, Kinase-Glo ATP depletion luminescence; Potency, µM (doses to about 115 µM), for inactives: at the highest dose activity, negative = inhibition, usual class: inhibitors; 150 tested, 70% active
GALK redox cs = Confirmatory Assay for Inhibitors of Human Galactokinase (GALK): Phenol-HRP redox assay counterscreen | shares compounds with Pol eta inh-1 | Phenol red-HRP H2O2 redox cycling, absorbance 600 nm | Potency, µM (doses to about 115 µM), for inactives: at the highest dose activity change, negative = H2O2 signal, usual class: inhibitors | 150 tested, 40% active | AID 2035, 2009
HEK293 tox = Secondary Assay for Inhibitors of Human Galactokinase (GALK): HEK-293 Cell Viability Assay; Potency, µM (highest dose often 46.1 µM), for the others: top-dose activity change, negative = cytotoxicity, most hits filed as inhibitors; shares compounds with Pol eta inh-1; HEK-293 viability, ATP luminescence (CellTiter-Glo), 24/48 h; 170 tested, 10% active; AID 2547, 2010; also: potency is read from the fitted curve at half-maximal effect; % is scaled to controls: 0 for no effect and ±100 for the full control effect
Pol eta inh-2 = qHTS for Inhibitors of Polymerase Eta: Confirmatory Assay for Cherry-picked Compounds. Pol eta primer extension, TAMRA/BHQ fluorescence, 10 min. shares compounds with Pol eta inh-1. Potency, µM, usual class: inhibitors. AID 720502, 2013. 2,600 tested, 64% active; also: potency is read from the fitted curve at half-maximal effect
* marks the source's active call; other numbers are inactive results; ? = inconclusive; . = no result shown; [ ] = remark or other dose. Only some compounds are listed: those with a hit (about 2.4% of all), similar ones and a draw of the others. Calls follow the shape of the dose curve; as a rule, active = well fitted curve in the direction sought with a large enough effect; inconclusive = small, poorly fitted or top-dose-only effect, or another doubt; inactive = no such curve, though single readings can be large; an effect the other way counts as inactive or inconclusive.

SMILES | Pol beta inh | POLI inh | Pol kappa inh | L3MBTL1 inh | Pol eta inh-1 | others
Cc1sc2nc(SCC(=O)N3CC(C)OC(C)C3)n(C)c(=O)c2c1C (configuration not stated) | ? | ? | -9% | . | 16µM* | Pol eta inh-2=?
CCOc1ccc(-n2c(C)cc(/C=N/Nc3nc(C)cc(=O)[nH]3)c2C)cc1 | 20% | -9% | -5% | -10% | -1%
COCCN(C(=O)COC(=O)c1cc2c(s1)CCCC2)c1c(N)n(Cc2ccccc2)c(=O)[nH]c1=O | . | 50µM* | ? | ? | 45µM* | Pol eta inh-2=?
CCC(=O)N1CCc2cc(S(=O)(=O)CCC(=O)N3CCN(c4ccccc4)CC3)ccc21 | 0% | 16% | 0% | . | -14%
CCc1ccc(-c2nc(CS(=O)CC(=O)NCCc3ccc(Cl)cc3)c(C)o2)cc1 (configuration not stated) | -13% | 2% | -10%[60.1 µM] | . | 3%
CC(=O)Nc1c(C)nn(-c2ccccc2)c1N1CCC(C(=O)NCc2ccc(F)cc2)CC1 | -2% | 9% | -9%[60.1 µM] | . | -7%
Cc1ncc(CO)c2c1Oc1nc(-c3ccccc3)nc(SCC(=O)N3CCCCC3)c1C2 | 7% | 22% | -13% | . | ?
Cc1cc(NS(=O)(=O)c2ccc(NC(=O)COc3ccccc3C(C)(C)C)cc2)no1 | ? | 24% | -15% | . | 0%
Cc1nc(NS(=O)(=O)c2ccc(Cl)s2)c2c3c(sc2n1)CCCC3 | -23% | 0% | -21% | . | -5% | GALK inh confirm=?;GALK redox cs=3%;HEK293 tox=3%
O=C(NCc1ccc2c(c1)OCO2)c1ccc(Br)cc1 | 50% | -7% | -5% | 10% | -5%
CN(C)c1ccc2ccc3cccc4ccc1c2c34 | . | ? | -30% | . | .
Cc1ccnc2ccc3ccccc3c12 | . | ? | -29% | . | .
Cc1ccc(Nc2cc(C)c(C#N)c3nc4ccccc4n23)cc1Cl | 13% | 3% | -6% | . | 0%
CC1CCN(S(=O)(=O)c2cc(C(=O)N3CCN(c4cccc(Cl)c4)CC3)n(C)c2)CC1 | 31% | -22% | -7%[60.1 µM] | . | -10%
O=[N+]([O-])c1ccc(/C=N/Nc2nc(-c3ccccc3)c3cc(Br)ccc3n2)o1 | 10% | -1% | -7% | . | ?
O=C(O)c1cccc(COc2ccc3c(c2)CCC3)c1 | 22µM* | ? | ? | 22µM* | 40µM* | Pol eta inh-2=48*
CCOC(=O)c1cccc(NS(=O)(=O)c2cc(-c3cnc(C4CC4)o3)ccc2C)c1 | -22% | -5% | -3%[60.1 µM] | . | -18%
Cc1cc2oc(=O)cc(-c3ccccc3)c2c(C)c1-c1ccoc1 | . | . | -6% | . | .
Cc1ccc(/C=C2\Oc3c(ccc(O)c3CN3CCN(CCO)CC3)C2=O)cc1 | 14% | -9% | -22% | . | 1%
